In PubChem BioAssay (NCATS):
Inconclusive results are not listed. Active and inactive are the calls of the source. Calls follow the shape of the full dose curve.

Assay: Confirmatory qHTS for activators (rescue) of SARS-CoV-2 Cytopathic Effect (CPE) (AID 1508606); also: nearly all actives have a fitted effect of over 70% in size
Conditions: Vero E6 SARS-CoV-2 CPE rescue, viability luminescence; series mostly up to 20 µM
Potency is read from the fitted curve at half-maximal effect.

Structure (SMILES)	Potency
CC(=O)c1c(OCCN2CCCCC2)c(OCCC(C)c2ccc(F)cc2)c2oc(C)nc2c1C (centres undefined)	10 µM (active)
COc1ccc(NC(=O)c2ccc(-c3ccc(-c4nnc(C)o4)cc3C)cc2)cc1N1CCN(C)CC1	6.31 µM (active)
COc1cc(-n2cnc3cc(-c4ccc(Cl)cc4)sc3c2=O)ccc1OCCN1CCCC1	3.55 µM (active)
CCN(CC)CCCS(=O)(=O)N[C@H](CCc1ccccc1)c1nc(Cc2ccc(Br)cc2)no1	11.2 µM (active)
COc1ccc2c(c1)CN(C(=O)CCN1CCC(Cc3ccccc3)CC1)CCS2	4.92 µM (active)
C[C@H](NC(=O)[C@H](Cc1ccccc1)NC(=O)OCc1ccccc1)C(=O)CF	0.126 µM (active)
COC(=O)Nc1cc(Nc2cc(NC3CC3)c3ncc(C#N)n3n2)c(Cl)c(N2CCN(C)CC2)c1	inactive
CCCCCCCCC(=O)N[C@H](CN1CCCC1)[C@H](O)c1ccc2c(c1)OCCO2	8.91 µM (active)
CCC(CC)COC(=O)[C@H](C)N[P@](=O)(OC[C@H]1O[C@@](C#N)(c2ccc3c(N)ncnn23)[C@H](O)[C@@H]1O)Oc1ccccc1	10 µM (active)
